Reference: PubChem BioAssay (EPA / NIEHS)
The source made the active and inactive calls. Rule for the calls: active = hit-call score of the fitted dose curve at least 0.9, where 1 is the maximum; inactive = score below 0.9.

Key:
[1] = ATG_E_Box_CIS: Attagene CIS-FACTORIAL HepG2 Assay for human Enhancer Box (E-box) (AID 2282936); conditions: HepG2 E-box cis-reporter transcription, actives raise or lower the signal
Procedure, shortened: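 HepG2 cells transiently transfected with multiplexed cis-element reporter units sensing endogenous transcription factor activity; 24 h compound exposure. Reporter mRNA measured by RT-PCR, 6-FAM primer extension, HpaI digestion and capillary electrophoresis; bidirectional fit versus DMSO.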

[2] = ATG_M_61_CIS: Attagene CIS-FACTORIAL HepG2 Assay for M61 Transcription Factor (Internal Marker) (AID 2282937); conditions: HepG2 Attagene CIS-FACTORIAL M61 internal marker reporter; actives raise or lower the signal
Procedure, shortened: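 Cells were transfected with reporter units under cis-regulatory promoters, treated with chemicals for 24 h, then lysed for RNA. Reporter transcripts were quantified by RT-PCR and capillary electrophoresis, and activity was fitted bidirectionally against DMSO.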

[3] = ATG_EGR_CIS: Attagene CIS-FACTORIAL HepG2 Assay for human Early Growth Response 1 (EGR1) (AID 2282938); conditions: HepG2 Attagene CIS-FACTORIAL EGR reporter mRNA; actives raise or lower the signal
Procedure, shortened: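 Endogenous TF activity in HepG2 liver cells was gauged through cis-promoter reporter constructs transiently transfected. After 24 h dosing, reporter mRNA was quantified by RT-PCR and capillary electrophoresis, and curves fitted in both directions versus DMSO.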

[4] = ATG_M_19_CIS: Attagene CIS-FACTORIAL HepG2 Assay for M19 Transcription Factor (Internal Marker) (AID 2282939); conditions: HepG2 Attagene CIS-FACTORIAL M19 internal marker reporter; actives raise or lower the signal
Procedure, shortened: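 HepG2 cells transiently transfected with cis-regulated multiplexed reporter units, dosed 24 h. Reporter mRNA quantified by RT-PCR and capillary electrophoresis; internal background marker fitted bidirectionally versus DMSO.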

[5] = ATG_ERE_CIS: Attagene CIS-FACTORIAL HepG2 Assay for Estrogen Response Element (ERE) (AID 2282940); conditions: HepG2 ERE cis-reporter, Attagene RNA transcript; actives raise or lower the signal
Procedure, shortened: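 HepG2 cells transiently transfected with multiplexed cis-element reporter units, measuring endogenous transcription factor activity; ERE reporter mRNA quantified after 24 h exposure by RT-PCR, fluorescent labelling, HpaI digestion and capillary electrophoresis. Bidirectional change versus DMSO.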

[6] = ATG_Ets_CIS: Attagene CIS-FACTORIAL HepG2 Assay for human Erythroblast Transformation Specific (ETS) (AID 2282941); conditions: HepG2 ETS cis-reporter transcription, actives raise or lower the signal
Procedure, shortened: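 HepG2 cells transiently transfected with cis-promoter reporter transcription units were dosed for 24 h; reporter mRNA was measured by RT-PCR, 6-FAM primer extension, HpaI digestion and capillary electrophoresis, with bidirectional fitting against DMSO baseline.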

[7] = molecular target: Hepatocyte nuclear factor 3-beta (Homo sapiens) (UniProt Q9Y261); experiment: ATG_FoxA2_CIS: Attagene CIS-FACTORIAL HepG2 Assay for human Forkhead box A2 (FOXA2) (AID 2282942); conditions: HepG2 cis-reporter transcription factor activity, 24 h; actives raise or lower the signal
Procedure, shortened: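 Endogenous transcription factor activity was read in HepG2 cells carrying transiently transfected cis-promoter reporter units. After 24 h dosing, reporter mRNA was quantified by RT-PCR and capillary electrophoresis, and values fitted bidirectionally versus DMSO.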

[8] = ATG_FoxO_CIS: Attagene CIS-FACTORIAL HepG2 Assay for human Forkhead box O (FoxO) (AID 2282943); conditions: HepG2 Attagene cis-reporter, FoxO element, mRNA; actives raise or lower the signal
Procedure, shortened: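 Values reflect reporter mRNA induction or loss in HepG2 cells 24 h post-dosing, fitted bidirectionally with DMSO as negative control and baseline. Detection used RT-PCR and fluorescence capillary electrophoresis.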

[9] = ATG_GATA_CIS: Attagene CIS-FACTORIAL HepG2 Assay for human GATA Binding Protein (AID 2282944); conditions: HepG2 GATA cis-element reporter, Attagene multiplex mRNA; actives raise or lower the signal
Procedure, shortened: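 HepG2 cells transiently transfected with multiplexed cis-element reporter units measure endogenous GATA activity; after 24 h compound exposure, reporter mRNA quantified by RT-PCR and capillary electrophoresis. Changes fitted in both directions vs DMSO.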

Measured: outcome

Chain of Hepatocyte nuclear factor 3-beta (Homo sapiens) (Q9Y261 whole entry, looked up): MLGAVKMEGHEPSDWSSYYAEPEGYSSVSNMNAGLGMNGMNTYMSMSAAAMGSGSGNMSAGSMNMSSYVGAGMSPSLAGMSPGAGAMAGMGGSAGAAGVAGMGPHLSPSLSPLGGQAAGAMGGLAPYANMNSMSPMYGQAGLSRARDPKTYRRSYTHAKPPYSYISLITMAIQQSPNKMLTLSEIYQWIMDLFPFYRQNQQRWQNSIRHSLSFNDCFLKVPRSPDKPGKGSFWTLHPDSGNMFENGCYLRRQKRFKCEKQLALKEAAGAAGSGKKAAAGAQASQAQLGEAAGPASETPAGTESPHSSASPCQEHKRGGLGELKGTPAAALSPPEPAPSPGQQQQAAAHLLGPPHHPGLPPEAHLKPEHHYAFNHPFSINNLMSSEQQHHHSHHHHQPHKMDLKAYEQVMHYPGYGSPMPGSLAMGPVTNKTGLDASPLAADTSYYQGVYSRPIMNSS

CC/C=C\C#N
inactive: all assays above
